Results published in PubChem BioAssay (NCI).
Compounds without any hit were thinned out: in the full panel of roughly 83,000, 20% have a hit.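 Cell lines were cultured in 96-well plates, exposed to a single compound concentration, and assessed for percent growth 48 hours later.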 The source made the active and inactive calls. How the source made its calls: active means growth percent below 10; inactive means the rest.

How the values were obtained:
Assay in all cases: NCI-60 one-dose screen, 48 h (100 = growth as untreated, 0 = no growth, -100 = all killed)
Settings in all cases: 10 µM unless noted
[1] = tested on: DU-145 prostate
[2] = tested on: K-562 leukemia
[3] = tested on: MALME-3M melanoma
[4] = tested on: MDA-MB-231 breast
[5] = tested on: RXF 393 renal
[6] = tested on: SF-268 CNS
[7] = tested on: SF-295 CNS
[8] = tested on: SF-539 CNS
[9] = tested on: UACC-257 melanoma
[10] = tested on: M14 melanoma

Measured: growth

Cc1cc(NC(=O)c2ccccc2)c(Cl)cc1N
inactive: [1] 126% | [2] 98.8% | [3] 103% | [4] 96% | [5] 124% | [6] 114% | [7] 94% | [8] 95.5% | [9] 100% | [10] 95.8%

NC(CSSCC(N)C(=O)O)C(=O)O (stereo not given)
active: [3] 4.18% | [4] 2.86% | [5] -37.9% | [8] -36.8% | [9] 5.8% | [10] 2.4%
inactive: [1] 36% | [2] 13.8% | [6] 28.1% | [7] 11%

Cc1cc(C(=O)c2ccccc2)cc(C)c1O
inactive: [1] 113% | [2] 94.7% | [3] 94.1% | [4] 124% | [5] 116% | [6] 102% | [7] 107% | [8] 90.4% | [9] 115% | [10] 103%

COC(=O)Cc1cc(COC(C)=O)ccc1C
inactive: [1] 116% | [2] 108% | [3] 110% | [4] 125% | [5] 107% | [6] 113% | [7] 121% | [8] 111% | [9] 108% | [10] 106%

O=C(N/N=C\c1ccc(Cl)cc1Cl)c1ccncc1
inactive: [1] 111% | [2] 96.7% | [3] 99.1% | [4] 98.9% | [5] 118% | [6] 98.7% | [7] 103% | [8] 105% | [9] 104% | [10] 100%

CC(=O)N(C(C)=O)c1ccc(C)cc1
inactive: [1] 107% | [2] 99.1% | [3] 97.2% | [4] 102% | [5] 104% | [6] 96.9% | [7] 93.5% | [8] 98% | [9] 110% | [10] 114%

CC1CC(C)S(=O)(=O)C1 (stereo not given)
inactive: [1] 104% | [2] 92.4% | [3] 110% | [4] 115% | [5] 115% | [6] 111% | [7] 105% | [8] 104% | [9] 95.7% | [10] 111%

CCOC(=O)CSCCC#N
inactive: [1] 108% | [2] 112% | [3] 106% | [4] 110% | [5] 97.8% | [6] 101% | [7] 94.7% | [8] 92.2% | [9] 95.4% | [10] 94.9%

COC1(OC)C2(Cl)C(Cl)=C(Cl)C1(Cl)C1COCC12 (stereo not given)
inactive: [1] 102% | [2] 97.3% | [3] 110% | [4] 105% | [5] 103% | [6] 108% | [7] 102% | [8] 109% | [9] 63.3% | [10] 100%

COc1ccc(C(=O)/C(=N/Nc2ccccc2)c2ccc(OC)cc2)cc1
inactive: [1] 115% | [2] 92.8% | [3] 109% | [4] 82.7% | [5] 92.4% | [6] 101% | [7] 101% | [8] 95.9% | [9] 111% | [10] 102%

C[C@H](CCC[C@H](C)OS(=O)(=O)c1ccccc1)OS(=O)(=O)c1ccccc1
inactive: [1] 119% | [2] 110% | [3] 96.9% | [4] 103% | [5] 142% | [6] 105% | [7] 102% | [8] 91.7% | [9] 107% | [10] 106%

CCOc1ccc(C(=O)O)cc1
inactive: [1] 112% | [2] 115% | [3] 118% | [4] 112% | [5] 105% | [6] 110% | [7] 94.6% | [8] 106% | [9] 104% | [10] 97.5%

CC(C)C(=O)OCCOc1ccc(C(C)(C)C)cc1
inactive: [1] 104% | [2] 103% | [3] 97.3% | [4] 90.5% | [5] 109% | [6] 96.1% | [7] 99.3% | [8] 99.5% | [9] 87.7% | [10] 107%

COc1cc(CC#N)c([N+](=O)[O-])cc1OC
inactive: [1] 109% | [2] 94.8% | [3] 111% | [4] 99.9% | [5] 112% | [6] 103% | [7] 110% | [8] 102% | [9] 103% | [10] 109%

CCOC(=O)C(CCC#N)(CCC#N)C(=O)OCC
inactive: [1] 110% | [2] 115% | [3] 113% | [4] 105% | [5] 104% | [6] 99.2% | [7] 96.4% | [8] 103% | [9] 103% | [10] 89.2%

COC1OC(COC(C)=O)C(OC(C)=O)C(OC(C)=O)C1OC(C)=O (stereo not given)
inactive: [1] 111% | [2] 102% | [3] 96.9% | [4] 90% | [5] 114% | [6] 101% | [7] 90.1% | [8] 98.4% | [9] 85% | [10] 104%

OCC1CCC(O)C(CO)N1 (stereo not given)
inactive: [1] 113% | [2] 116% | [3] 106% | [4] 106% | [5] 107% | [6] 106% | [7] 91% | [8] 87.9% | [9] 110% | [10] 96.5%

Nc1nc(N)nc(N2CCCCC2)n1
inactive: [1] 107% | [2] 105% | [3] 96.3% | [4] 96.5% | [5] 105% | [6] 107% | [7] 113% | [8] 97.6% | [9] 101% | [10] 111%

CCC(=O)Oc1c(C)cc(O)c2ccccc12
inactive: [1] 107% | [2] 73.4% | [3] 113% | [4] 88.6% | [5] 92.4% | [6] 90.9% | [7] 83.4% | [8] 91.6% | [9] 94.4% | [10] 95.2%

CC1(C)C2CCC1(C)C1(C2)OCCS1 (stereo not given)
inactive: [1] 103% | [2] 96.5% | [3] 94.6% | [4] 100% | [5] 96% | [6] 93.8% | [7] 92.2% | [8] 94.1% | [9] 102% | [10] 113%

CC(=O)NC(CCC(=O)c1ccccc1)C(=O)O (stereo not given)
inactive: [1] 107% | [2] 108% | [3] 96.6% | [4] 107% | [5] 105% | [6] 101% | [7] 101% | [8] 91.2% | [9] 76.7% | [10] 90.9%

OCC1OC(n2ccc3c2ncn2ncnc32)C(O)C1O (stereo not given)
inactive: [1] 16.9% | [2] 18.4% | [3] 83.7% | [4] 40.9% | [5] 38.3% | [6] 47.4% | [7] 43.7% | [8] 34.3% | [9] 97.7% | [10] 51.3%

CCOC(=O)CNC(=O)Sc1ccc(C(C)(C)C)cc1
inactive: [1] 114% | [2] 71.9% | [3] 90.7% | [4] 105% | [5] 118% | [6] 107% | [7] 102% | [8] 94% | [9] 111% | [10] 102%

C=C1C(=O)C2CCC1C2 (stereo not given)
inactive: [1] 98.4% | [2] 92.6% | [3] 93.6% | [4] 103% | [5] 112% | [6] 88.9% | [7] 102% | [8] 105% | [9] 105% | [10] 96.5%

O=S(=O)(O)C(C(I)I)S(=O)(=O)O
inactive: [1] 106% | [2] 105% | [3] 107% | [4] 126% | [5] 104% | [6] 100% | [7] 113% | [8] 99.8% | [9] 102% | [10] 109%

CC(=O)c1ccc(C)cc1
inactive: [1] 114% | [2] 114% | [3] 90.8% | [4] 114% | [5] 97.6% | [6] 107% | [7] 109% | [8] 114% | [9] 92% | [10] 107%

Cc1cc2c(C(C)C)c(O)c(O)c(C=Nc3ccccc3[N+](=O)[O-])c2c(O)c1-c1c(C)cc2c(C(C)C)c(O)c(O)c(C=Nc3ccccc3[N+](=O)[O-])c2c1O
inactive: [1] 94.6% | [2] 34.9% | [3] 93.5% | [4] 74.4% | [5] 83.2% | [6] 73.5% | [7] 82% | [8] 97.2% | [9] 92.6% | [10] 88%

O=C(NCc1ccccc1)c1cccc([N+](=O)[O-])c1
inactive: [1] 104% | [2] 102% | [3] 90.5% | [4] 91.1% | [5] 104% | [6] 92.6% | [7] 104% | [8] 102% | [9] 88% | [10] 107%
